In all, about 400,000 compounds went through this assay and about 2,100 (0.53%) were called active. Another 14% or so got no clear call; they are omitted. The rule behind the calls is not given here. Many of the other results were omitted from the sample, so actives are more common in it than they were.

The target of this assay is Ataxin-2 (Homo sapiens) (UniProt Q99700). Kind of assay: qHTS for Inhibitors of ATXN expression. The format is functional. On the technique in general: qHTS replaces the single test concentration by a dilution series.
Sequence of Ataxin-2 (Homo sapiens) (Q99700 whole entry): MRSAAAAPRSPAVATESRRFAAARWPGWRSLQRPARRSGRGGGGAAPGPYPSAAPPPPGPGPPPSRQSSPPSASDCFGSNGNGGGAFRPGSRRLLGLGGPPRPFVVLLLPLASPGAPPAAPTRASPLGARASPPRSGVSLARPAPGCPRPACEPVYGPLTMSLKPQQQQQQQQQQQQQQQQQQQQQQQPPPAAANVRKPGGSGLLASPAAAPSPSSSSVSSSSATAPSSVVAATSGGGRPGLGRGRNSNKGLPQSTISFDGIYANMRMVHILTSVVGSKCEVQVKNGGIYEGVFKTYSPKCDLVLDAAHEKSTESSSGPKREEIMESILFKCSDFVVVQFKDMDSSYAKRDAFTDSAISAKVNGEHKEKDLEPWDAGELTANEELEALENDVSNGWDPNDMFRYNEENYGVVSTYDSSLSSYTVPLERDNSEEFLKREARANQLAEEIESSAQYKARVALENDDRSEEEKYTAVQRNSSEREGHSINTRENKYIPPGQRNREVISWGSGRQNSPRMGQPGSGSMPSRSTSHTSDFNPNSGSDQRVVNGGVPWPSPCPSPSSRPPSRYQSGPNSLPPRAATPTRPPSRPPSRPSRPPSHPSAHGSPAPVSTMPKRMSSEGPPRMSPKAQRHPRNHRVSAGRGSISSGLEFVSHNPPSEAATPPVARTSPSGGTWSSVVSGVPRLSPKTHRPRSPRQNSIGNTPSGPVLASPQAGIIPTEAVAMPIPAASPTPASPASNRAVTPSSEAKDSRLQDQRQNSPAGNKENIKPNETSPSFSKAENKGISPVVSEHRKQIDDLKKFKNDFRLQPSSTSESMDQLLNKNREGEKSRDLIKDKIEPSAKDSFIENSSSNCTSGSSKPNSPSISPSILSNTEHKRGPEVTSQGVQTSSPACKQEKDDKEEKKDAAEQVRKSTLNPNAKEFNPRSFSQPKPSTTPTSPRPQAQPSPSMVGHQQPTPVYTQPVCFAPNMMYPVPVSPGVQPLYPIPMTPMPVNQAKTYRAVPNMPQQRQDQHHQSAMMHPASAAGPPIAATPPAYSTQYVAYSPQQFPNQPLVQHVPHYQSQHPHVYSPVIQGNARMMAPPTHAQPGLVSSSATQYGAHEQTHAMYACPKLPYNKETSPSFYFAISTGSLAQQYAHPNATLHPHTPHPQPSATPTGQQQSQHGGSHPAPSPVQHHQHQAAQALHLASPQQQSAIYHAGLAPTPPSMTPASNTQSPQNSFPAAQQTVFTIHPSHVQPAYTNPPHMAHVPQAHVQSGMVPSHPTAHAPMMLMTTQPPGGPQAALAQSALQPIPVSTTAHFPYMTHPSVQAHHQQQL
Regarding `CCOC(=O)CNC(=O)C12CC3CC(C1)CC(c1ccc(C)cc1)(C3)C2`, the Potency result is “inactive”.

Regarding `CCOc1ccccc1C1C(C(=O)OC)=CN(C)C=C1C(=O)OC`, the Potency result is “inactive”.

Turning to `CCCOc1c(Br)cc(C2C3=C(CCCC3=O)N(C)C3=C2C(=O)CCC3)cc1OC`, the Potency entry was “inactive”.

For the molecule `COc1ccc(/C=C2\CCC/C(=C\C=N\N(C)C)C2=O)cc1`, the Potency is 11.2 µM (active).

For the molecule `Cn1c(/C=C(\C#N)C(N)=S)ccc1-c1ccc(Br)cc1`, the Potency is 11.2 µM (active).

`COCCCNC(=S)N/N=C/c1ccc(O)cc1O`: the Potency result is “inactive”.

As to `CC(=O)c1sc(-c2ccccc2)cc1NS(=O)(=O)c1ccccc1`, the Potency result is “inactive”.

For the molecule `CCOC(=O)/C(=C/c1ccc(N2CCC(c3ccccc3)=N2)cc1)C(C)=O`, the Potency result was “inactive”.

As for `C=C1C(=O)C2=CC1CCC(=O)C1(C)CCC(OC(C)=O)C(C)(C)C1CC2O` (stereo not given), the Potency is 28.2 µM (active).

Regarding `O=S(=O)(c1ccc(Cl)c(C(F)(F)F)c1)N1CCN(c2ccccn2)CC1`, the Potency entry was “inactive”.

In the case of `O=C(OCC1OC(n2cc(Br)c(=O)[nH]c2=O)C(Br)C1O)c1ccccc1` (stereo not given), the Potency result is “inactive”.

With `OCCN(CCO)c1ccc(C(c2ccccc2Cl)c2ccc(N(CCO)CCO)cc2Cl)c(Cl)c1`, the Potency is 39.8 µM (active).

Turning to `C#CCOCCOCCOCCNc1nc(N2CCOCC2)nc(N2CCN(C(=O)[C@H]([C@@H](C)CC)n3cc([C@@H](N)Cc4ccc(O)cc4)nn3)CC2)n1`, the Potency is 35.5 µM (active).

In the case of `Cn1c(-c2c(N)n(CCCc3ccccc3)c3nc4ccccc4nc23)nc2ccccc21`, the Potency result was “inactive”.

As for `Cc1cc(C)c2c(N)c(C(=O)N/N=C/c3cccnc3)sc2n1`, the Potency entry is “inactive”.

For the molecule `Cc1c(CC(=O)NCc2ccccc2)c(=O)oc2c(C)c(O)ccc12`, the Potency entry is “inactive”.

For `O=[N+]([O-])c1c(NCCCO)cc(SCc2ccco2)c2nonc12`, the Potency is 31.6 µM (active).

Regarding `O=C(O)c1cc(/C=C/c2ccc(N3CCOCC3)cc2)nc2ccccc12`, the Potency result was “inactive”.

As for `Cc1sc2ncnc(N/N=C/c3cccc(O)c3)c2c1C`, the Potency entry is “inactive”.

With `CN(C)C(=O)CCc1ccc2c3c([nH]c2c1)[C@]1(C)[C@@H](C(=O)N2CCCCC2)C[C@H](CC(=O)NCC24C[C@H]5C[C@@H](C2)C[C@@H](C4)C5)C(=O)N1CC3`, the Potency was 39.8 µM (active).

Consider `Cc1ccc(-c2ncns2)cc1`, for which the Potency result is “inactive”.

With `CCCCn1c(=O)[nH]c2nc3cc(N)ccc3nc2c1=O`, the Potency entry was “inactive”.

On to `Cc1nc(NS(=O)(=O)c2ccccc2)sc1C(=O)NN`, for which the Potency entry is “inactive”.

Take `CCCCn1nc(NC(=O)CCC)c2cc3cc(OC)ccc3nc21`: the Potency entry is “inactive”.

`CC(=O)N1Cc2cc(C(=O)NCc3cccc(F)c3)nc(-c3cccc(C4=CCCCC4)c3)c2[C@H]1CCO`: the Potency is 35.5 µM (active).

Take `CCCCCCc1cc2cc(-c3nnc(-c4ccc(C)cc4)o3)c(=O)oc2cc1O`: the Potency result was “inactive”.

For the molecule `COC(=O)Cc1c(C)c2ccc(O)c(CNCc3ccc(OC)c(OC)c3)c2oc1=O`, the Potency result was “inactive”.

Consider `COc1ccc2nc(C)cc(N/N=C/c3ccccc3)c2c1`, for which the Potency was 31.6 µM (active).

For the molecule `CN(C)c1ccc(/C=C2\CCCc3c2nc2ccccc2c3C(=O)O)cc1`, the Potency entry is “inactive”.

Take `Cc1cc(CNC(=O)c2cccc([N+](=O)[O-])c2C)c2ccccc2n1`: the Potency result is “inactive”.

Take `CCN(CC)c1ccc2cc(-c3nnc(-c4cccc(Cl)c4)o3)c(=O)oc2c1`: the Potency entry is “inactive”.

For `COc1ccc(CC(=O)Nc2cc(C)ccn2)cc1OC`, the Potency result was “inactive”.

Regarding `Cc1cccn2c(=O)c3cc(C#N)c(=O)n(-c4nnc(SCc5ccc(F)cc5)s4)c3nc12`, the Potency result was “inactive”.

Turning to `Cc1cccc(/N=C/c2cc(Br)cc(Cl)c2O)c1`, the Potency entry is “inactive”.

As to `Cc1nc(SCC(=O)Nc2nc3ccccc3s2)c(C#N)c(C)c1C`, the Potency result is “inactive”.

Regarding `COc1cc(C(=O)NN=C(S)Nc2ccc(S(N)(=O)=O)cc2)cc(OC)c1OC`, the Potency entry is “inactive”.

With `N#Cc1c(Cl)nc(-c2ccncc2)nc1-c1ccccc1`, the Potency entry is “inactive”.

On to `CSC(SC)=C(C#N)C(=O)c1ccccc1`, for which the Potency was 39.8 µM (active).

Take `Cc1cc(-c2sccc2Br)nc(-n2cccc2)n1`: the Potency result was “inactive”.

For `O=C1CC(c2ccccc2Cl)=NN(c2ncnc3ccccc23)C1=O`, the Potency result was “inactive”.

For the molecule `Cc1onc(-c2c(Cl)cccc2Cl)c1NC(=O)NNc1ccccn1`, the Potency result is “inactive”.

For `COCCn1c(SCC(=O)NC2CC2)nc2ccccc21`, the Potency result is “inactive”.

Regarding `CCOc1ccc(CCNC(=O)Cn2ncn3nc(-c4ccc(OC)cc4)cc3c2=O)cc1OCC`, the Potency entry was “inactive”.

Consider `CCOC(=O)[C@]12CCCC=C1N(Cc1ccc(Cl)cc1Cl)C(=O)[C@H](CC(=O)NCc1ccc(OC)c(OC)c1)C2`, for which the Potency is 39.8 µM (active).

In the case of `COc1cccc(CNC(=O)c2cc(S(=O)(=O)N3CCCC3)cn2C)c1`, the Potency result was “inactive”.

In the case of `COc1ccc(S(=O)(=O)N(CC(=O)NCc2ccccc2)c2ccc(C)cc2)cc1OC`, the Potency is 35.5 µM (active).

`CCCc1cc(C(=O)Nc2cc(C)on2)no1`: the Potency result was “inactive”.

Regarding `CCOC(=O)c1cc2c(=O)n3ccccc3nc2n(CCOC)/c1=N\C(=O)C(C)(C)C`, the Potency result is “inactive”.

Regarding `CCC[C@H](CN[C@@H](CNC)[C@H](C)CC)NCCc1cc(C(F)(F)F)cc(C(F)(F)F)c1`, the Potency was 25.1 µM (active).

Regarding `Cc1ccc(CSc2nnc([C@@H]3CCCN3C(=O)OC(C)(C)C)o2)cc1`, the Potency result is “inactive”.

With `Cc1ccc(S(=O)(=O)Oc2ccc(C3C4=C(CCCC4=O)N(CCC(=O)O)C4=C3C(=O)CCC4)cc2Cl)cc1`, the Potency entry was “inactive”.

On to `Cc1nnc2ccc(-c3ccc(NC(=O)c4ccco4)cc3)nn12`, for which the Potency entry was “inactive”.

In the case of `O=C(O)c1ccc(N/N=C/c2ccc(-c3cc(Cl)ccc3Cl)o2)cc1`, the Potency result was “inactive”.

Consider `CCOCCCn1c(=N)c(C(=O)NC(C)c2ccccc2)cc2c(=O)n3cc(C)ccc3nc21` (stereo not given), for which the Potency entry is “inactive”.

Take `COc1ccc(C(CNC(=O)c2ccc(-c3ccccc3Cl)o2)N2CCCC2)cc1` (stereo not given): the Potency is 17.8 µM (active).

As to `CCOc1ccc(N2C(=O)/C(=C\NNc3nnc(C)c(O)n3)c3ccccc3C2=O)cc1`, the Potency entry is “inactive”.

With `CC(=O)Nc1ccc(NC2=C(Cl)C(=O)c3ccccc3C2=O)cc1`, the Potency was 28.2 µM (active).

As for `c1ccc(C(c2cccs2)c2c[nH]c3ccccc23)cc1` (stereo not given), the Potency is 39.8 µM (active).

With `COc1ccc(-n2c(-c3cccc(OC)c3)nc(=S)c3c2CCCC3)cc1`, the Potency is 25.1 µM (active).

Consider `O=C(NCc1ccc(Cl)c(Cl)c1)C1CCCC1`, for which the Potency entry is “inactive”.

Turning to `CCN(CC)C(=O)Cn1cc(C(=O)C(=O)N2CC=C(c3ccccc3)CC2)c2ccccc21`, the Potency entry was “inactive”.

`COc1ccc(-c2[nH]ncc2CNC(C)c2cn(C)nc2C)c(F)c1` (stereo not given): the Potency result was “inactive”.

Regarding `O=C(N/N=C/c1cccc2cccnc12)[C@H]1C[C@@H]1c1ccccc1`, the Potency result is “inactive”.

As for `CC(C)(C)OC(=O)c1c(N)n(CCCN2CCCC2=O)c2nc3ccccc3nc12`, the Potency result was “inactive”.

For `CCOC(=O)c1cc2c(=O)n3ccccc3nc2n(C)/c1=N\C(=O)c1c(-c2c(F)cccc2Cl)noc1C`, the Potency result was “inactive”.

Turning to `Clc1ccccc1C1=CC(c2ccco2)n2ncnc2N1` (stereo not given), the Potency entry is “inactive”.

`CC(C)C(=O)Nc1ccc(C(=O)N/N=C/c2cc(Br)cc(Br)c2O)cc1`: the Potency result is “inactive”.

For the molecule `Cc1c(Cc2ccccc2)c(=O)oc2c(CN(C)C)c(O)c(Cl)cc12`, the Potency result is “inactive”.

`Cc1nn(-c2ccccc2)c(Cl)c1C(=O)N1CCN(c2ncnc3c2cnn3-c2ccccc2)CC1`: the Potency is 31.6 µM (active).

In the case of `O=C(Nc1ccccc1Cl)C1C(c2ccccc2)C1(Cl)Cl` (stereo not given), the Potency result was “inactive”.

With `CC(C)c1ccc2[nH]c3c(c2c1)CCC/C3=N\NC(=O)c1ccncc1`, the Potency result was “inactive”.

In the case of `FC(F)(F)c1ccccc1/C=N/Nc1ccccn1`, the Potency entry was “inactive”.

For the molecule `O=C(O)c1ccc(S(=O)(=O)N2CCC(NC(=O)C3CCCCC3)CC2)cc1`, the Potency result was “inactive”.

Consider `CC1=C(C(=O)NCCCOC(C)C)C2(CCC(C)CC2)OC1=O` (stereo not given), for which the Potency result was “inactive”.

On to `COc1ccc(C(=O)C(CCCCC(CN(C)C)C(=O)c2ccc(OC)cc2)CN(C)C)cc1` (stereo not given), for which the Potency is 31.6 µM (active).

Take `O=C(Cn1ncc2c1-c1ccccc1OC2)Nc1ccc(Cl)cn1`: the Potency entry is “inactive”.

As to `CCC1CCCCN1CCCNC(=O)c1cc2c(Cl)nc3ccccc3c2s1` (stereo not given), the Potency is 31.6 µM (active).

As for `COC(=O)c1ccc(NCc2c(O)ccc(O)c2Br)cc1Cl`, the Potency is 28.2 µM (active).

As for `COc1ccc(Cc2noc(CN(C)CCN3CCc4ccccc4C3)n2)cc1OC`, the Potency entry is “inactive”.

In the case of `COc1ccc(C(=N)NOC(=O)/C=C/c2ccccc2)cc1`, the Potency entry is “inactive”.

Turning to `O=C(Cn1cnc2ccccc21)Nc1cccc([N+](=O)[O-])c1`, the Potency entry was “inactive”.

Take `Cc1ccc(S(=O)(=O)NC23CC4CC(CC(C4)C2)C3)cc1`: the Potency result is “inactive”.

Take `CS(=O)(=O)N(Cc1ccccc1)c1ccc(C(=O)Nc2cccc(Cl)c2)cc1`: the Potency was 17.8 µM (active).

In the case of `Cc1cc(C)c2cc(C#N)c(SCC(=O)Nc3cc(C)on3)nc2c1`, the Potency result was “inactive”.

`COc1ccccc1Nc1nn2c(=O)c3ccc(C(=O)NCCC4=CCCCC4)cc3nc2s1`: the Potency is 6.31 µM (active).

`O=C(Cn1c(C(F)(F)F)nc2ccccc21)Nc1ccccc1C(=O)O`: the Potency entry was “inactive”.

For the molecule `COc1ccc2[nH]c3nc(SCc4nnc(-c5ccc(C)cc5)o4)nnc3c2c1`, the Potency was 22.4 µM (active).

In the case of `COc1ccc(-c2cc(-c3nnc(COC(=O)c4ccncc4)o3)c3ccccc3n2)cc1OC`, the Potency entry was “inactive”.

In the case of `CCOC(=O)C1CCCN(Cc2ccc(OCc3ccccc3)c(OC)c2)C1` (stereo not given), the Potency entry is “inactive”.

For `N=c1c(C(=O)NCC2CCCO2)cc2c(=O)n3ccccc3nc2n1C1CCCCC1` (stereo not given), the Potency result was “inactive”.

As for `Cc1ccc2c(c1)[nH]c1c(N3CCN(Cc4ccccc4)CC3)ncnc12`, the Potency was 11.2 µM (active).

Turning to `O=C(Cn1c(SCCOc2ccc(Cl)cc2)nc2ccccc21)N1CCCCC1`, the Potency was 39.8 µM (active).

As to `CCOCCCNc1nc2nc3ccc(C)cn3c(=O)c2cc1C(=O)NCC1CCCO1` (stereo not given), the Potency entry was “inactive”.

As to `Cc1cccc2nc(-c3ccccn3)c(Nc3ccc(F)cc3)n12`, the Potency is 20 µM (active).

Take `CC(=O)n1cc(N(C(=O)CCl)c2ccccc2)c2ccccc21`: the Potency is 22.4 µM (active).

`O=C(Nc1ccccc1)c1ncoc1-c1ccc(Cl)cc1`: the Potency result is “inactive”.

In the case of `Cc1ccc(SCc2c(C(=O)N/N=C/c3ccoc3)nnn2-c2nonc2N)cc1`, the Potency result is “inactive”.

On to `CCN(CC)CCNC(=O)c1[nH]c2ccccc2c1Sc1ccc(Cl)cc1`, for which the Potency is 28.2 µM (active).

As for `CC(=O)c1c(C)[nH]c(C(=O)Nc2ccc(N3CCCCCC3)cc2)c1C`, the Potency entry is “inactive”.

Consider `COc1ccc2nc3c(cc2c1)c(NC(=O)C1CCCO1)nn3CC(C)C` (stereo not given), for which the Potency result is “inactive”.

The values above are taken from ChEMBL document CHEMBL1201862, “PubChem BioAssay data set” (2004).
